PI5P4Ka inh: qHTS for Inhibitors of phosphatidylinositol 5-phosphate 4-kinase (PI5P4K). Phosphatidylinositol 5-phosphate 4-kinase type-2 alpha (Homo sapiens), P48426. PI5P4Kalpha enzyme, ADP-Glo luminescence, 60 min; active compounds read low. max response, %. 330,000 compounds, 1.2% hits. AID 652105, 2013; active = max response of -50% or lower; inconclusive = between -30% and -50%; inactive = -30% or higher; note: value at the top dose of about 77 µM
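ADP-Glo luminescence end-point after a 60 min room-temperature kinase reaction. PI5P4Kalpha and substrate in HEPES pH 7.4 buffer with EGTA, 0.1% CHAPS and 5% DMSO; ATP at 5 microM final.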
Tb PFK inh: qHTS Assay to Find Inhibitors of T. brucei phosphofructokinase | ATP-dependent 6-phosphofructokinase (Trypanosoma brucei brucei), O15648 | T. brucei PFK, ADP-Glo luminescence | Potency, µM (highest dose often 57.5 µM), most hits filed as inhibitors | 330,000 compounds, 0.17% hits | AID 485367, 2010; note: nearly all actives have a fitted effect of over 60% in size
Target sequence (O15648 whole entry, looked up): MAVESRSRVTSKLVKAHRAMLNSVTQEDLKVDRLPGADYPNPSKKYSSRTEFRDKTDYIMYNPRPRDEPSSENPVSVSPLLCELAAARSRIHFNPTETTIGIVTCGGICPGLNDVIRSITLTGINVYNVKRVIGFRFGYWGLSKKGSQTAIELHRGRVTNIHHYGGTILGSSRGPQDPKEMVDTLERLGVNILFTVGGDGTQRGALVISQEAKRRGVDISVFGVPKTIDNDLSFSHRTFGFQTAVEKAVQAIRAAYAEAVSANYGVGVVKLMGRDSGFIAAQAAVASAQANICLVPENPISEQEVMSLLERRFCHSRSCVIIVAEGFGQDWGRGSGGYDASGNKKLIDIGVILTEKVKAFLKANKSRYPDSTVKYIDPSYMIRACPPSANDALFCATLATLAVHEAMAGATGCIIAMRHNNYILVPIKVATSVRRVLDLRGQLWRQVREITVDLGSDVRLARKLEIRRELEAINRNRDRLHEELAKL
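Luminescent ADP detection (ADP-Glo, two-step: ATP depletion then ADP-to-ATP conversion for luciferase) reported PFK activity after 45 min room-temperature reaction of 1.25 nM enzyme with 0.5 mM F6P and 0.1 mM ATP at pH 8.0.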
PI4K2A block: qHTS for small molecular inhibitors of PI4K2A | 420,000 compounds, 0.13% hits | activity change, negative = inhibition, % at 76.9 µM | Phosphatidylinositol 4-kinase type 2-alpha (Homo sapiens), Q9BTU6 | purified PI4K2A, ADP-Glo luminescence, 1 h; active compounds read low | AID 1346378, 2018; in the data active = activity change below about -50%; inconclusive = mostly about -30% to -49%
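ADP-Glo luminescence measured ADP generated by PI4K2A enzyme (4 ug/mL before mixing) with 1.2 mM PI substrate (pre-mix) and 300 microM ATP (pre-mix). Tris pH7.5 buffer with MgCl2, Triton X-100; 1 h reaction at ambient temperature.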
Pin1 inhibitor: qHTS Assay to Find Inhibitors of Pin1. 390,000 compounds, 0.009% hits. Pin1 FP peptide displacement, HiFluor488, 10 min. Potency, µM (top dose mostly 115 µM), most hits filed as inhibitors. Peptidyl-prolyl cis-trans isomerase NIMA-interacting 1 (Homo sapiens), Q13526; active = well fitted inhibition curve with a large enough effect in the polarisation, with a control signal flat, not every such curve was filed as active; inconclusive = small, poorly fitted or top-dose-only effect, or effect the other way, or a change in a side signal; inactive = no such curve, though single readings can be large or run the other way; the % refers to the polarisation
Tb PGK inh: qHTS Assay to Find Inhibitors of Phosphoglycerate Kinase; 380,000 compounds, 0.043% hits; PGK/GAPDH coupled, Kinase-Glo luminescence, 60 min; Phosphoglycerate kinase, glycosomal (Trypanosoma brucei brucei), P07378; Potency, µM (series often up to 57.5 µM), hits mostly inhibitors; note: nearly all actives have a fitted effect of over 60% in size
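Recombinant glycosomal PGK reaction used 1,3-bisphosphoglycerate generated in-well by GAPDH (100nM final) in 100mM TEA pH 7.6, 5mM MgCl2, 0.01% Tween-20. After 60 minutes at room temperature, ATP was read by Kinase-Glo Plus luminescence end-point.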
Each line names hits and unclear results; the compound was inactive in the other large screens; ! = a repeat was not active. The entries come from a sample that favours hits as a whole. Unless noted, calls come from the whole dose curve; as a rule, active = well fitted curve in the direction sought with a large enough effect; inconclusive = small, poorly fitted or top-dose-only effect, or another doubt; inactive = no such curve, though single readings can be large; an effect the other way counts as inactive or inconclusive.

CNC(C(=O)c1ccccc1)C(OC(C)=O)c1cccc([N+](=O)[O-])c1 (stereo not drawn)	none
CCC1(O)C(=O)OCc2c1cc1n(c2=O)Cc2cc3c(N)cccc3nc2-1 (stereo not drawn)	none (no result: Tb PFK inh)
CCN1C(=O)C(=Cc2cc(C)n(C3CC3)c2C)C(=O)N(CC)C1=S	Pin1 inhibitor inconclusive
O=C(N[C@@H]1N=C(c2ccccc2F)c2cccc3c2N(CC3)C1=O)c1cc2ccccc2[nH]1	none (no result: PI5P4Ka inh, Tb PFK inh, Pin1 inhibitor, Tb PGK inh)
Oc1ccc([C@H]2CNCc3c2ccc(O)c3O)cc1O	none (no result: PI5P4Ka inh, Tb PFK inh, Pin1 inhibitor, Tb PGK inh)
CN1CCc2cc(O)cc3c2[C@H]1Cc1ccc(O)c(O)c1-3	PI5P4Ka inh -52.2 (no result: Tb PFK inh)
CCCn1c(C)c(C(=O)c2ccc3ccccc3c2)c2ccccc21	none (no result: PI5P4Ka inh, Tb PFK inh, Pin1 inhibitor, Tb PGK inh)
O=C(N/N=C/c1c(O)n(Cc2ccco2)c(=O)[nH]c1=O)c1ccccc1O	PI5P4Ka inh -82.7
Cc1cc(/C=C2\C(=O)NC(=O)N(c3ccccc3F)C2=O)c(C)n1-c1cc(C(=O)O)cc(C(=O)O)c1	PI5P4Ka inh -78.1, Tb PGK inh 11.2µM (no result: Pin1 inhibitor)
COc1cccc(C(=O)c2c(N)c(-c3nc(-c4ccccc4)cs3)c3ccccn23)c1	Pin1 inhibitor inconclusive (no result: PI5P4Ka inh, Tb PFK inh, Tb PGK inh)
CCOc1ccccc1NC(=O)c1sc2nc3c(cc2c1N)CN(Cc1ccccc1)CC3	Pin1 inhibitor inconclusive (no result: PI5P4Ka inh, Tb PFK inh)
CN1C(=O)C(=Cc2ccccc2Oc2ccc(Cl)c(F)c2)C(=O)N(C)C1=O	PI5P4Ka inh -52.2
Cc1cc(C=C2C(=O)NC(=S)NC2=O)c(C)n1-c1ccc2c(c1)OCO2	PI5P4Ka inh -71.8
O=C(N/N=C/c1c(O)n(CCc2ccccc2)c(=O)[nH]c1=O)c1ccccc1	PI5P4Ka inh -76.7
CCCCn1c(O)c(/C=N/NC(=O)c2ccncc2)c(=O)[nH]c1=O	PI5P4Ka inh -65.4
CCN1CCN(C(=O)COc2ccc(S(=O)(=O)N3CCOCC3)cc2Cl)CC1	none
CP(=O)(O)C1=CCNCC1	none (no result: PI5P4Ka inh, Tb PFK inh, Pin1 inhibitor, Tb PGK inh)
O=c1[nH]c(=O)n(CCC2=CCCCC2)c(O)c1/C=N/Nc1cccc2ccccc12	PI5P4Ka inh -65.2, Pin1 inhibitor inconclusive
O=c1c(O)c(-c2ccc(O)c(O)c2)oc2cc(O)cc(O)c12	PI5P4Ka inh -83.6, Tb PFK inh inconclusive, Pin1 inhibitor inconclusive, Tb PGK inh inconclusive
Cc1cc(/C=C2\C(=O)NC(=O)N(c3ccc(F)cc3)C2=O)c(C)n1-c1cccc(C(=O)O)c1	PI5P4Ka inh -50.3
CCN1C(=O)C(=Cc2ccc(C)s2)C(=O)N(CC)C1=S	PI5P4Ka inh -68.6, Tb PFK inh inconclusive, Pin1 inhibitor inconclusive
CN(C)[C@@H]1C(=O)C(C(N)=O)=C(O)[C@@]2(O)C(=O)C3=C(O)c4c(O)cccc4[C@@](C)(O)C3[C@H](O)C12 (stereo partly drawn)	PI5P4Ka inh -87.7!, Tb PFK inh inconclusive, Pin1 inhibitor inconclusive
CCOc1ccc(N2C(=O)/C(=C/c3ccco3)C(=O)NC2=S)cc1	PI5P4Ka inh -82.1, PI4K2A block -81.0, Pin1 inhibitor inconclusive, Tb PGK inh inconclusive
CC(C)c1ccc(-n2c(O)c(/C=N/NC(=O)c3ccccc3O)c(=O)[nH]c2=S)cc1	PI5P4Ka inh -64.8
O=C1NC(=S)N(c2ccccc2F)C(=O)/C1=C\c1cccs1	PI5P4Ka inh -91.1, Pin1 inhibitor inconclusive
CN1C(=O)NC(=O)/C(=C\c2ccc([N+](=O)[O-])o2)C1=O	PI5P4Ka inh -102.3, Pin1 inhibitor inconclusive, Tb PGK inh inconclusive
CN1C(=O)NC(=O)/C(=C/c2ccc([N+](=O)[O-])o2)C1=O	PI5P4Ka inh -82.4, Tb PFK inh inconclusive, PI4K2A block inconclusive, Pin1 inhibitor inconclusive, Tb PGK inh 14.1µM
CN(C)C1C(=O)C(C(N)=O)=C(O)C2(O)C(=O)C3=C(O)c4c(O)cccc4C(C)(O)C3CC12 (stereo not drawn)	none
O=c1c2ccccc2nc(/C=C\c2ccccc2F)n1-c1ccc(O)cc1	Pin1 inhibitor inconclusive (no result: PI5P4Ka inh, Tb PFK inh)
